Test results from ChEMBL document CHEMBL1201862, “PubChem BioAssay data set” (2004).
In all, about 310,000 compounds went through this assay and about 11,000 (3.5%) were called active. Inconclusive results (about 8%) are left out. The calls are words filed in the database; no cut-off is given here. The sample as a whole holds a higher share of actives than the screen did.

molecular target: Nuclear receptor ROR-gamma (Mus musculus) (UniProt P51450); test: VP16 counterscreen qHTS for inhibitors of ROR gamma transcriptional activity.; assay type: functional
Sequence (P51450 whole entry): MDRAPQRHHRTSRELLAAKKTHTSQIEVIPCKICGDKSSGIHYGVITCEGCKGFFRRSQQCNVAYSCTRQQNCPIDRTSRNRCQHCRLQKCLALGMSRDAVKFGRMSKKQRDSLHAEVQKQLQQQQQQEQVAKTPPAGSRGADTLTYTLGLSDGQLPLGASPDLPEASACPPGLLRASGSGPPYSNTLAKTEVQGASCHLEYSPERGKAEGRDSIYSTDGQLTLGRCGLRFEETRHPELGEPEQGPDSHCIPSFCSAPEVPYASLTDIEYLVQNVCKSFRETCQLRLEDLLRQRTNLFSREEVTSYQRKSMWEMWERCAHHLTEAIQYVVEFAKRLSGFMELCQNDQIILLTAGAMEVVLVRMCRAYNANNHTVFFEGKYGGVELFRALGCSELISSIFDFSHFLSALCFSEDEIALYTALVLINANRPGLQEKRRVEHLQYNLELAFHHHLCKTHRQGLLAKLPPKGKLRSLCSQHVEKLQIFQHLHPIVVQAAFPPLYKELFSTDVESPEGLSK

Compound	Potency
O=C(N/N=C(\c1ccccc1)c1cccnc1)c1cccc(F)c1	891 µM (active)
O=C(Oc1c(Cl)cc(Cl)c2cccnc12)c1cccc([N+](=O)[O-])c1	200 µM (active)
COc1cccc2sc(Nc3nc(-c4ccccn4)cs3)nc12	355 µM (active)
O=C(NC1CCCCCCC1)C1CCN(c2nc3ccccc3o2)CC1	631 µM (active)
Cc1ccc(-n2c(C)cc(C(=O)COC(=O)c3cccnc3O)c2C)cc1	224 µM (active)
